Bioassay records from PubChem.
This is a sample that favours compounds with a hit; in the whole collection about 1.6% have one here.
eIF4E 4G PPI = blocks eIF4E binding to eIF4G. P63073+Q04637. inhibition, % at 21.7 µM. TR-FRET eIF4E-eIF4GI(517-606) binding, 2 h. AID 782. 220,000 compounds, 0.37% hits;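 active means inhibition above about 30%, limit read from the data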;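 further: 0% = full FRET control wells and 100% = background wells lacking eIF4GI fragment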
eIF4H FP inh = inhibitors of RNA binding by human eIF4H. eIF4H fluorescence polarization binding assay. inhibition, % at 35 µM. AID 2012. Q15056. 290,000 compounds, 0.94% hits;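 further: calls also rest on retests at 20 µM and on dose response follow-up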
PERK inh = human PERK inhibition, primary cell-based screen. Q9NZJ5. CHO PERK-DD fusion, SEAP luminescence translation reporter. inhibition, % at 5.6 µM. 220,000 compounds, 0.17% hits;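 active means inhibition above the mean inhibition of all tested compounds plus 3 SD, set separately per screening campaign, cut at about 2.9% in these data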;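 further: PERK kinase domain activated by AP20187 dimerizer at 100 nM; 0% = DMSO with dimerizer and 100% = rapamycin at 8.4 µM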
PABP polyA inh = blocks human PABP binding to poly(A) RNA; P11940; fluorescence polarization; inhibition, % at 35 µM; 290,000 compounds, 1% hits;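 further: calls also rest on retests at 20 µM and on dose response follow-up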
PABP1 MLLE inh = blocks PAM2 peptide binding to the PABP1 MLLE domain. inhibition, % at 20 µM. 360,000 compounds, 0.36% hits. GST-MLLE / FITC-PAM2 fluorescence polarization; in the data active means inhibition above about 35%, passing the limit was not always enough;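 further: plate controls were DMSO wells with GST-MLLE for no effect and wells lacking GST-MLLE protein for full effect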
* = called active by the depositor; ? = inconclusive; nt = not tested or not shown; + = active, no number; [ ] = dose if it differs, or a comment. Unless noted, how the calls were made is not given here.

SMILES | eIF4E 4G PPI | eIF4H FP inh | PERK inh | PABP polyA inh | PABP1 MLLE inh
O/N=C1\CCCc2oc3c(c21)CCCC3 | 0.7 | -5.5 | 0.2 | 9.4 | -12.8
c1ccc(C2CC(c3cccs3)Nc3nnnn32)cc1 (stereo unspecified) | 2.8 | -10.8 | 0.8 | -10.3 | -2.9
CCOC(=O)c1ccccc1NC(=O)N1CCn2c(C)ccc2C1CC (stereo unspecified) | 6.2 | ? | -0.6 | 115.5* | 4.8
N#Cc1ccsc1NC(=O)COC(=O)c1ccc2ccccc2c1 | -2.2 | 55.7 | -0.4 | 3.5* | -34.3
CN(C)c1nc2n(c(=O)n1)C(C#N)CS2 (stereo unspecified) | -1.3 | 10.4 | 0.2 | 7.4 | 39.7*
CCC1Oc2ccccc2N(CC(=O)NCCCN2CCN(Cc3ccccc3)CC2)C1=O (stereo unspecified) | -4.4 | -4.8 | -0.2 | -5.0 | -13.6
CCc1ccccc1NS(=O)(=O)c1ccc2c(c1)NC(=O)CC(=O)N2 | -4.1 | + | 0.5 | 112.7* | -4.3
CC(C)n1nc(C(=O)Oc2cccc(Cl)c2Cl)c2ccccc2c1=O | 5.8 | 3.7* | -0.1 | 59.6* | -7.3
COc1cccc(OCC(=O)Nc2ccccc2-c2ccccc2)c1 | -3.4 | -9.9 | 0.0 | -0.5 | -10.8
Nc1ccc(-c2nc3ccccc3o2)cc1 | nt | 50.2 | nt | 3.2* | -16.9
COC(=O)c1sccc1NC(=S)Nc1ccc(OC)cc1 | 0.1 | -7.4 | 0.9 | -5.5 | 29.6
O=C1/C(=C/c2ccco2)SC(=S)N1c1cccnc1 | 55.2* | 92.4* | 1.0 | 84.1* | -0.8
CCCCOC(=O)CSc1nnc(-c2cc(OC)c(OC)c(OC)c2)o1 | -2.9 | -3.8 | 0.8 | 9.2 | -14.0
Cc1c(N2C(=O)/C(=C/c3ccccc3)SC2=S)c(=O)n(-c2ccccc2)n1C | -2.3 | -4.3 | 0.0 | -3.0 | 23.6
O=C(CSC1=Nc2ccccc2C2=NC(CC(=O)NC3CCCCC3)C(=O)N12)NCc1ccco1 (stereo unspecified) | 6.3 | ? | 1.1 | ? | 48.6*
COc1cc(/C=N/NC(=O)CSc2cc(C)c(Br)cc2C)ccc1O | 9.5 | -5.7 | -0.2 | -1.3 | -1.0
COc1ccc(O)c(N)c1 | 7.1 | 95.7* | 1.0 | + | nt
O=C(/C=C/c1ccco1)N1CCc2ccccc21 | 3.7 | 17.6* | -0.5 | 94.6 | 7.9
Oc1cccc(C=Nc2cccc3ccccc23)c1O | nt | 64.7* | nt | 41.9* | 35.2
CCOC(=O)c1ccc(N2CSC3=C(C#N)C(c4ccc(OC)cc4OC)CC(=O)N3C2)cc1 (stereo unspecified) | 2.4 | -9.8 | -0.6 | 7.4 | -105.6
Cc1cc(C)c2nc(SCC(=O)Nc3cc(C)on3)c(C#N)cc2c1 | nt | 45.4 | nt | 17.7 | -32.6
OCc1c(Cl)nc2ccccn12 | -1.1 | -7.4 | -0.1 | 60.3* | -12.8
COc1ccc(OC)c(NC(=O)CCN2CCN(C/C=C/c3ccccc3)CC2)c1 | nt | -7.9 | nt | 11.8 | 2.0
CC(C)(C)NC(=O)CN(C(=O)CCN1CCCc2ccccc21)C(C)(C)C | -6.3 | -15.8 | -2.4 | -6.8 | 54.1*
Cn1nc(C(C)(C)C)cc1C(=O)Sc1cccc(Br)c1 | -0.5 | -2.3 | -0.1 | -1.4 | 44.1*
SMILES | eIF4E 4G PPI | eIF4H FP inh | PERK inh | PABP polyA inh | PABP1 MLLE inh
Cc1ccc2nc(-c3cccc(S(=O)(=O)N(C)C)c3)cn2c1 | nt | -7.5 | -1.7 | -1.3 | -3.0
CNC(=O)COC(=O)c1c2c(nc3ccccc13)CCC2 | 14.2 | 66.1* | 0.7 | 34.1 | -18.6
CCOc1cc(-c2cc(-c3ccc(C)cc3)nc(N)c2C#N)ccc1O | 4.2 | 57.5* | -2.5 | 73.7* | -40.1
O=C1c2ccccc2-c2n[nH]c3cccc1c23 | nt | nt | nt | nt | 73.5*
CCCCCCCCCCCCCCCC[n+]1ccc(C(N)=O)cc1 | 77.6*[fluorescence artefact?] | -9.0 | 0.2 | 2.7 | -91.3
S=C(Nc1cccc(Cl)c1)NC1CCCCC1 | -5.0 | 3.5 | 0.5 | -2.6 | -14.7
CCC1C/C(=C/c2ccco2)C(=O)/C(=C/c2ccco2)C1 (stereo unspecified) | 5.1 | 83.8 | 1.1 | -3.4 | nt
O=C(Nc1ccc(S(=O)(=O)Nc2nccs2)cc1)c1ccc(S(=O)(=O)N2CCOCC2)cc1 | 4.5 | 15.1 | 0.5 | -3.6 | 4.5
COc1ccc(CCNC(=O)CCNC(=O)c2ccc(Br)cc2)cc1OC | 36.7* | -0.4 | -0.5 | 1.6 | 14.7
CSCC(C)N1CCC(n2nccc2NC(=O)CCOc2ccccc2)CC1 (stereo unspecified) | nt | 77.4 | nt | 17.1* | 13.1
CCc1nc2ccccc2c(C(=O)OCC(=O)NC2CCCC2)c1C | nt | nt | nt | nt | 6.0
COc1cc(NC(=O)c2ccccc2)c(OC)cc1NC(=O)Cc1cccs1 | 38.9* | 57.5* | 0.1 | 7.1 | -20.0
Cc1ccc(C(=O)NCCc2nnc3ccc(SCC(=O)N4CCCC4)nn23)cc1 | nt | 4.8 | nt | -3.0 | 20.2
Nc1nc(N)c(N=Nc2ccccc2)c(=O)[nH]1 | nt | nt | nt | nt | -12.8
Cc1c(C(=O)O)cccc1-c1ccc(/C=C2/NC(=O)N(c3ccccc3)C2=O)o1 | -0.9 | 9.2 | 0.9 | 10.7 | 6.1
COc1ccc(C(=O)CN2CCN(S(=O)(=O)c3cccc([N+](=O)[O-])c3)CC2)cc1OC | -3.9 | -8.6 | -0.9 | 6.1 | 39.2*
Cc1cccc(/C=C/C(=O)c2ccc(NC3=NCCCS3)cc2)c1 | 2.8 | -18.5 | 0.1 | -0.3 | -22.9
CC(=O)Nc1ccc(NC(=S)NC(=O)/C=C/c2ccco2)cc1 | nt | 74.5* | nt | 31.8 | 13.6
CC(=O)NC(c1ccccc1)c1cc(Cl)c2cccnc2c1O (stereo unspecified) | nt | 21.5 | nt | 3.6 | 3.1
Cc1nc2cc(NC(=O)c3ccc([N+](=O)[O-])s3)ccc2s1 | nt | -5.9 | nt | -14.6 | -19.8
O=C(OCCN1C(=O)c2cccc3c(N4CCOCC4)ccc(c23)C1=O)c1ccc(Cl)cc1 | 22.5 | ? | 0.8 | -4.9 | -11.8
Cc1onc(-c2c(F)cccc2Cl)c1C(=O)NC(=S)NC1CCS(=O)(=O)C1 (stereo unspecified) | 0.6 | -8.5 | 1.2 | -3.7 | 46.8*
Cc1oc(/N=C/c2ccc(O)cc2O)c(C#N)c1C | 0.8 | ? | 0.1 | -7.1 | 32.1
Cc1c(C(=O)Oc2cccc3cccnc23)oc2ccccc12 | -1.0 | 3.6 | 0.8 | 4.1 | 3.7
